This is an account of results in ChEMBL document CHEMBL3988442, “University of Dundee, Small-Polar-MMV Screening Library” (2021).

For some of these results: Entries with a potency or affinity are not part of this list.

Holding throughout (design): scale not given: direction of the effect not stated beside the values
The target of test [1] is Protein translocase subunit SecA (Escherichia coli (strain K12)) (UniProt P10408). Kind of test: Assay to Identify E. coli SecA ATPase Inhibitors. The test is classed as functional. Conditions: 30 µM.
The target of test [2] is T1, Ubiquitin-activating enzyme e1, putative (Leishmania donovani (strain BPK282A1)) (UniProt E9BSI1).
T1 sequence (whole entry): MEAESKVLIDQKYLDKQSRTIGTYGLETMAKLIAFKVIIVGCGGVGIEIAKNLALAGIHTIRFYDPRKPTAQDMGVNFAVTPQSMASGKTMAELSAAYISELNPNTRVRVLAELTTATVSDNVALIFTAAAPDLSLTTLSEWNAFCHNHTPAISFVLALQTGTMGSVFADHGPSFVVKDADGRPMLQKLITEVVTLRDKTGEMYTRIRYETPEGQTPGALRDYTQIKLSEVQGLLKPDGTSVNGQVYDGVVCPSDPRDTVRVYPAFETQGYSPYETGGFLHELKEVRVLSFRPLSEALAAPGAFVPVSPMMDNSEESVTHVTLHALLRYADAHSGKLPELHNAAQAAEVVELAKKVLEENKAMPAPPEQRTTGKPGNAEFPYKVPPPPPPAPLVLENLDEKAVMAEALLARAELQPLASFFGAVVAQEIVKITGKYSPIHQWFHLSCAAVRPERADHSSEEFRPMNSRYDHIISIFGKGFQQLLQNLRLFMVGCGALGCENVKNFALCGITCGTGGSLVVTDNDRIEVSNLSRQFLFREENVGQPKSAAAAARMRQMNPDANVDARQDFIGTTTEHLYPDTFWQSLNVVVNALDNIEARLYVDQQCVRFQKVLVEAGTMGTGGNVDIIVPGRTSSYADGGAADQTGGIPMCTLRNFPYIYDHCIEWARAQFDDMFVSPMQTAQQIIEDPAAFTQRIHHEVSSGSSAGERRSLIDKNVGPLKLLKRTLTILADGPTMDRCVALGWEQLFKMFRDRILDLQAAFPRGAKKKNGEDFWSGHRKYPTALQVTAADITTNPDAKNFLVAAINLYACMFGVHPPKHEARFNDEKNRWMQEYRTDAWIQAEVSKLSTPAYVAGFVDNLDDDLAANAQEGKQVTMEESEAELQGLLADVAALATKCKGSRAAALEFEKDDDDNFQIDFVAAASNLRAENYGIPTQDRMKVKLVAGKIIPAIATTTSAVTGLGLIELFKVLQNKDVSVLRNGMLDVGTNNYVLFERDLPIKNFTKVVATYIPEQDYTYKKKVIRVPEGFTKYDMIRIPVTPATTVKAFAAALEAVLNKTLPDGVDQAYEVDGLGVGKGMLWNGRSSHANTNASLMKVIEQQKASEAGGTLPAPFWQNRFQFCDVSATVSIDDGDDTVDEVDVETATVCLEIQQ
Kind of test: Leishmania donovani Ubiquitin Activating Enzyme (LdE1). The test is classed as functional. Conditions: 30 µM.

Test [3] deals with AMP-activated protein kinase, AMPK (Homo sapiens) (UniProt P54646+O43741+P54619+Q9UGJ0+Q9Y478+Q13131+Q9UGI9). Kind of test: AMP-dependent Kinase enzyme assay. An in vitro enzyme assay that detects ADP turnover that is directly proportional to AMPK activity. This uses naive AMPK that is activated during the assay with MK-8722. The class given is functional. Conditions: 30 µM.
For test [4], the target named is Sialic acid-binding Ig-like lectin 9 (Homo sapiens) (UniProt Q9Y336). Kind of test: Hs-Siglec9 ALPHAscreen SOP 20170721. Conditions: 10 µM. In general terms: Bead proximity is the source of the signal in Alpha formats.
Test [5] concerns Trypanosoma cruzi. Put plainly: Trypanosoma cruzi phosphomannomutase and mannose-1-phosphate guanylyltransferase assay. The test is classed as functional. Conditions: 10 µM.
The target of test [6] is T2, Arginase-2, mitochondrial (Homo sapiens) (UniProt P78540).
T2 sequence (whole entry): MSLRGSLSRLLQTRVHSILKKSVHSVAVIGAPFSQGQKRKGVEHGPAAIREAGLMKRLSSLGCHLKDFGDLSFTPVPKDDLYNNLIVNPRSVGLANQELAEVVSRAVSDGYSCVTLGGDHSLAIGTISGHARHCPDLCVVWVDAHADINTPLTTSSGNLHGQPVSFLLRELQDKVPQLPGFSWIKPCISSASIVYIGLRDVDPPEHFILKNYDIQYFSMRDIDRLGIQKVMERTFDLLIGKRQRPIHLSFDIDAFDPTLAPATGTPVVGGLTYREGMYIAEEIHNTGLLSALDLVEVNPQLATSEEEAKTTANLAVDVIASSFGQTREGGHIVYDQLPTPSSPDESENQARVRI
Put plainly: in vitro enzyme assay to detect the production of urea directly proportional to the activity of Arginase II. Further: in the data most compounds retested in dose-response had high values. The class given is functional. Conditions: 33.3 µM.

Test [7] deals with T3, Proteasome subunit beta (Trypanosoma cruzi) (UniProt O96673).
T3 sequence (whole entry): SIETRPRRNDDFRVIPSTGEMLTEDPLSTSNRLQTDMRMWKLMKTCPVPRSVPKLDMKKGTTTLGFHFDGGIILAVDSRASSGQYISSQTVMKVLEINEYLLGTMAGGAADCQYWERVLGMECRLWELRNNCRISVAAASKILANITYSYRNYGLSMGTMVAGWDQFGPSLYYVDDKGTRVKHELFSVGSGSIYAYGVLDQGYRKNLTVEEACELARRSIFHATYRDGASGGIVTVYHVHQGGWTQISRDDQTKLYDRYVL
Put plainly: Trypanosoma cruzi proteasome chymotrypsin-like activity (TcProtChymo) assay. Further: in the data most compounds retested in dose-response had high values. The class given is functional. Conditions: 9.37 µM.

The species entered for test [8] is Homo sapiens. Kind of test: To identify inhibition of the IFN signalling (Jak-Stat) pathway via expression of an eGFP reporter gene under the control of an IFN-stimulated response element (ISRE) containing MxA promoter. The class given is functional. Conditions: 30 µM.
Test [9] has as its target T4, Tyrosyl-tRNA synthetase, putative (Trypanosoma cruzi (strain CL Brener)) (UniProt Q4DSP6).
T4 sequence (whole entry): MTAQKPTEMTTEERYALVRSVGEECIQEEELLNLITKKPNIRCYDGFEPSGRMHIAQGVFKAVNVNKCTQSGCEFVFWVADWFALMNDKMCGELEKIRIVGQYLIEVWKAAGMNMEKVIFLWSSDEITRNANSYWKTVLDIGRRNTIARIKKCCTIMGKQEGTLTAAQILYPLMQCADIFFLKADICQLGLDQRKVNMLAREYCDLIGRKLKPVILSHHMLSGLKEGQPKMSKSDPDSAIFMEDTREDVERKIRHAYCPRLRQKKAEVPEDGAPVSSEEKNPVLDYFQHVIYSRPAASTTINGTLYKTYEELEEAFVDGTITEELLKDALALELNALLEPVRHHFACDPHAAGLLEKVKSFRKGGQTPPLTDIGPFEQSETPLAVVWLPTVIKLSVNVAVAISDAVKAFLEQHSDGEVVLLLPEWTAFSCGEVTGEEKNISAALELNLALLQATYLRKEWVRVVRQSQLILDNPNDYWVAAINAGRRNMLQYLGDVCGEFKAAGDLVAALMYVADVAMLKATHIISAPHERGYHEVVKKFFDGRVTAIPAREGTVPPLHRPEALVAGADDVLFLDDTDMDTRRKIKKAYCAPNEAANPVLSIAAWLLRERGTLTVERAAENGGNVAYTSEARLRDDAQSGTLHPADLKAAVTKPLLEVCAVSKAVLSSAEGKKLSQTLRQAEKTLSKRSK
Put plainly: Trypanosoma cruzi tyrosyl tRNA synthetase (TcYRS) _High Tyrosine SOP. Further: in the data most compounds retested in dose-response had high values. Conditions: 30 µM. The test is classed as functional.

The target of test [10] is T4, Tyrosyl-tRNA synthetase, putative (Trypanosoma cruzi (strain CL Brener)). Put plainly: Trypanosoma cruzi tyrosyl tRNA synthetase (TcYRS) SOP. The class given is functional. Conditions: 30 µM.
Test [11] deals with Chromo domain-containing protein 1 (Saccharomyces cerevisiae (strain ATCC 204508 / S288c) (Baker's yeast)) (UniProt P32657). Kind of test: ScCHD-1 Enzyme Inhibition Assay. Further: in the data most compounds retested in dose-response had high values. The class given is functional. Conditions: 30 µM.
Sequence of Chromo domain-containing protein 1 (Saccharomyces cerevisiae (strain ATCC 204508 / S288c) (Baker's yeast)) (P32657 whole entry, the tested form may be a part): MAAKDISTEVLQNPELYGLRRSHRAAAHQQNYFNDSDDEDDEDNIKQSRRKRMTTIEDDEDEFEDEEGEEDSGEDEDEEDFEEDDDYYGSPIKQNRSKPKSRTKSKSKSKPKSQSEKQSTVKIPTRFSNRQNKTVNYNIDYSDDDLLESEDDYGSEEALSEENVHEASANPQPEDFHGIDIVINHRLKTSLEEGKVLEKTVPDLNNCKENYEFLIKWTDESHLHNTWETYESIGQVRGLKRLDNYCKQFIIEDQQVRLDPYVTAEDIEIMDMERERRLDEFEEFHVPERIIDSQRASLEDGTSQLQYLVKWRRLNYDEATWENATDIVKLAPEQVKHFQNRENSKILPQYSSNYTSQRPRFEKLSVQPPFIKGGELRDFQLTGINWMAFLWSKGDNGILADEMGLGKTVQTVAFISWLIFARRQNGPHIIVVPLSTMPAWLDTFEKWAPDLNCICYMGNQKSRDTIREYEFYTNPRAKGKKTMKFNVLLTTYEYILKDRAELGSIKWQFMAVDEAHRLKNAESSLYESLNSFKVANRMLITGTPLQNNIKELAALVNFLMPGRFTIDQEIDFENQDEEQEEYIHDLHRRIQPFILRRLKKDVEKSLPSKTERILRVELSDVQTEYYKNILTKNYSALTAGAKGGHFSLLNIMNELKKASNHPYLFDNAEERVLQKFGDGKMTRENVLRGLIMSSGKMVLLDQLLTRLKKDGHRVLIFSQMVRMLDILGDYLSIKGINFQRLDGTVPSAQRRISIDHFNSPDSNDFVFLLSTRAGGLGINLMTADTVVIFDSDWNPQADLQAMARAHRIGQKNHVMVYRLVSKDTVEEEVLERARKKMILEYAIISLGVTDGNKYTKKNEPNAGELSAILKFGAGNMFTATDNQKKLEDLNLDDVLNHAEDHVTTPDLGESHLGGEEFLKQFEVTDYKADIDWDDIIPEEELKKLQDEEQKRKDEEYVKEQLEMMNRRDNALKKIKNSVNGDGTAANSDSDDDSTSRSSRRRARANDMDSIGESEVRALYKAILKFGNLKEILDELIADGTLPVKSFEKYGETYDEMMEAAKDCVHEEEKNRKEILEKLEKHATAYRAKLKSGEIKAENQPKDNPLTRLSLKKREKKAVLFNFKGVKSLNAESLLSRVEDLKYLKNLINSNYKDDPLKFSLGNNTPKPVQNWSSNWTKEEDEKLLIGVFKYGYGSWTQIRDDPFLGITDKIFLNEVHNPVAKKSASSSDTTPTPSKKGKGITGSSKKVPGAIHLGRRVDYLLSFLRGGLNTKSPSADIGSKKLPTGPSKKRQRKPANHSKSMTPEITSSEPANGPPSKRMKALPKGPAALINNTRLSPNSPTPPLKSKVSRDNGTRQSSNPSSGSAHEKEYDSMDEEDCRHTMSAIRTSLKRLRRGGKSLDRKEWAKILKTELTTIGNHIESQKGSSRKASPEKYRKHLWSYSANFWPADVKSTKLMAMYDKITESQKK

Sequence of Sialic acid-binding Ig-like lectin 9 (Homo sapiens) (Q9Y336 whole entry): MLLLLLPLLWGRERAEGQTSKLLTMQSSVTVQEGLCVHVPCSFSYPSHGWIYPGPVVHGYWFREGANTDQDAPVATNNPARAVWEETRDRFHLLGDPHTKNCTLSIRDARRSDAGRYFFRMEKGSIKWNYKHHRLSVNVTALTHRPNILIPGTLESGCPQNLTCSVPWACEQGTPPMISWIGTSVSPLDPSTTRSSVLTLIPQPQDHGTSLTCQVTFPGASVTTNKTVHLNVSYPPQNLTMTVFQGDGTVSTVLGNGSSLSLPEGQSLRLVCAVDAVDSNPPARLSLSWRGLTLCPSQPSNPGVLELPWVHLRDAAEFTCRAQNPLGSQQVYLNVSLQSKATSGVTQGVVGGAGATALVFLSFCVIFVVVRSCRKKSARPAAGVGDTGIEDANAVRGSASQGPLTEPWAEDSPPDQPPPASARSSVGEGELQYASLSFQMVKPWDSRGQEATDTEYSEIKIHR
Sequence of Protein translocase subunit SecA (Escherichia coli (strain K12)) (P10408 whole entry): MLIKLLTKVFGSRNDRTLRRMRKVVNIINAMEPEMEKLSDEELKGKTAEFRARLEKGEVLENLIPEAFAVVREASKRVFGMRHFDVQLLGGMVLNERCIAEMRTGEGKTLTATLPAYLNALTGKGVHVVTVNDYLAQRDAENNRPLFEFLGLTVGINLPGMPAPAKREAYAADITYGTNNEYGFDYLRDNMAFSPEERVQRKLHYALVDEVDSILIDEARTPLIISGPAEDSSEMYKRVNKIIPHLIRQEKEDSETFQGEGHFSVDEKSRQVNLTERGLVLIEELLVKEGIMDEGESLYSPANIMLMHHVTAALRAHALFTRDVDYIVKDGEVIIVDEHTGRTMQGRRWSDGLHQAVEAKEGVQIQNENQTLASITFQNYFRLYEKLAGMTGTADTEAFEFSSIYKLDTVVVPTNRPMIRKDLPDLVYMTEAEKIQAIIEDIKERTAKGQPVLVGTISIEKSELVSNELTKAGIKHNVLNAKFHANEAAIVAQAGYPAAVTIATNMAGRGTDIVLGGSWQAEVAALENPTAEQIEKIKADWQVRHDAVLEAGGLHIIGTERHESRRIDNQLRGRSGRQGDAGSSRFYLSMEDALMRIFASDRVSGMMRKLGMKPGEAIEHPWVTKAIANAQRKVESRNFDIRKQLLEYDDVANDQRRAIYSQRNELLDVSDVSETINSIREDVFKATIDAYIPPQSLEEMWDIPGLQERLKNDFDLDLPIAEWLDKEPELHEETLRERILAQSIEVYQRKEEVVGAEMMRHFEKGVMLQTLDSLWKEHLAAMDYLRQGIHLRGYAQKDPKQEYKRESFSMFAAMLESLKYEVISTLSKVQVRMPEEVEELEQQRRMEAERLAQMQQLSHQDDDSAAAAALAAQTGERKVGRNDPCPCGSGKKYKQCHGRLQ

As to `CC(NC(=O)Cn1cccn1)c1cccnc1` (stereo unspecified), the Percent Effect in [1] is -4.41%; in test [2], 8%; in test [3], -4.08%; in test [4] it was 11%; in test [5], 8.67%; in test [6], 6.25%. Besides, the Percent Effect in test [7] was 1.92%; in test [8] it was 10.3%; in test [9], 3.83%; in test [10] it was 13.6%; in [11], -3.89%.
`COc1c(CNC2CCN(c3ncccn3)CC2)c(C(C)C)nn1C`: the Percent Effect was -4.79% in [1]; 10.5% in [2]; 4.83% in [3]; -4.46% in test [4]; -6.26% in test [5]; 7.55% in test [6]. The Percent Effect in test [7] was 2.79%; in [8], -4.77%; in [9], 6.4%; in [10], 16.1%; in test [11], -4.31%.
With `CN(C)C(=O)Cc1nc(CN2CCn3c(nnc3C3CC3)C2)cs1`, the Percent Effect in test [1] was -3.93%; in test [2], 16.2%; in test [3], 2.91%; in test [4], 3.53%; in [5], 2.14%; in test [6] it was -2.4%. Further, the Percent Effect in [7] is 10.8%; in test [8] it was 7.25%; in test [9] it was 5.94%; in test [10] it was 15.8%; in test [11], -2.27%.
On to `Cc1nn(C)c(Cl)c1C1CCCN1C(=O)c1cc[nH]n1` (stereo unspecified), for which the Percent Effect was -1.54% in test [1]; 2.7% in test [2]; -1.34% in test [3]; 13.1% in test [4]; 2.74% in [5]; -2% in test [6]. Moreover, the Percent Effect in test [7] is 8.83%; in test [8] it was -3.1%; in test [9], 2.46%; in test [10], 11.1%; in test [11] it was -9.56%.
Regarding `COCC(=O)N1CCCC2(CCN(c3ccsc3)C2=O)C1` (stereo unspecified), the Percent Effect in test [1] was -5.59%; in test [2], 2.67%; in test [3], 5.83%; in [4], -0.603%; in test [5], -1.18%; in test [6], -0.699%. Besides, the Percent Effect is -5.73% in test [7]; 26.1% in [8]; 0% in [9]; -1.28% in test [10]; 4.35% in test [11].
For the compound `COc1ccccc1Oc1ncccc1CNC(=O)C(C)N1CCCC1` (stereo unspecified), the Percent Effect was -3.48% in test [1]; 12.5% in [2]; -6.43% in test [3]; 29.1% in test [4]; 3.4% in test [5]; 50.3% in [6]. Also, the Percent Effect in test [7] was 11.8%; in test [8] it was -6.43%; in test [9], 4.21%; in [10] it was 12.8%; in [11], -9.98%.
Consider `CCOC(CC)C(=O)NCCC(=O)N1CCN(c2ncccn2)CC1` (stereo unspecified), for which the Percent Effect in test [1] was -2.66%; in [2], 2.63%; in test [3], 4.87%; in test [4], 5.24%; in test [5], 5.94%; in test [6] it was 0%. In addition, the Percent Effect was found to be 7.19% in [7]; 0.555% in test [8]; 3.19% in [9]; 5.2% in test [10]; 1.78% in test [11].
As to `CC1CCCN(C(=O)CCc2cccnc2)C1` (stereo unspecified), the Percent Effect is 2.47% in test [1]; 17.7% in test [2]; 0.257% in test [3]; -8.86% in test [4]; -5.57% in test [5]; 6.84% in test [6]. Moreover, the Percent Effect in [7] was 7.29%; in test [8], 25.3%; in test [9] it was 3.45%; in test [10], 16.5%; in test [11], -0.749%.
`CC(=O)c1cc(CN2C[C@H]3CC[C@@H]2CN(S(=O)(=O)N(C)C)C3)cs1`: the Percent Effect in test [1] is -5.56%; in [2], 15.3%; in [3] it was -10.7%; in [4], 36%; in test [5], 7.68%; in [6] it was 6.18%. In addition, the Percent Effect is 5.96% in [7]; 4.65% in test [8]; 7.37% in test [9]; 10.3% in test [10]; -3.04% in test [11].
Consider `CSCC(=O)N1CCC2(CC1)c1ccccc1CC2O` (stereo unspecified), for which the Percent Effect is -1.39% in test [1]; 18.2% in test [2]; 10.7% in test [3]; 2.45% in test [4]; 2.26% in test [5]; -4.14% in [6]. Moreover, the Percent Effect in test [7] is 18.5%; in test [8], 5.92%; in test [9] it was 5.38%; in test [10] it was 11.1%; in [11], -3.92%.
Regarding `CC(=O)N1CCn2c(COCc3csc(C)n3)cnc2C1C` (stereo unspecified), the Percent Effect was -5.84% in test [1]; 18.7% in test [2]; -3.96% in test [3]; 4.19% in test [4]; 4.05% in test [5]; -55.7% in test [6]. Also, the Percent Effect in test [7] is 9.57%; in test [8], 7.41%; in [9] it was -10.4%; in [10], 15%; in test [11] it was -9.91%.
